In assay [1] the test system is Human papillomavirus type 1a protein E7 (residues 44-93). Briefly: small molecules binding HPV E7 44-93 – biochemical, small-molecule microarray, residues 44-93, 635 nm fluorescence, primary screen (AID 1108).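 Also: E7 fragment applied at 1 µg/mL in TBST for 1 h at 4 C; score combines spot fluorescence with its signal to noise ratio.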 The note with it: fluorescence 635 nm, higher = more signal.
Assay [2] can be described thus: hepatitis C replication reporter changes, two-sided – Huh7 cells, luciferase reporter, HCV replication inhibitor project, primary screen (AID 1109).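 Also: huh7 hepatoma cells harbouring a luciferase neomycin HCV replicon reporter; luciferase luminescence as measure of HCV replicon replication; test concentration not given here.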 The note with it: Huh7 HCV replicon luciferase reporter, 48 h; higher = more signal.
For assay [3], the target named is Left-right determination factor 2 (Homo sapiens) (UniProt O00292). Briefly: small molecules binding LEFTY2 protein – biochemical, small-molecule microarray, 635 nm fluorescence scan, primary screen (AID 1110). The note with it: higher = more signal.
Chain of Left-right determination factor 2 (Homo sapiens) (O00292 whole entry, looked up): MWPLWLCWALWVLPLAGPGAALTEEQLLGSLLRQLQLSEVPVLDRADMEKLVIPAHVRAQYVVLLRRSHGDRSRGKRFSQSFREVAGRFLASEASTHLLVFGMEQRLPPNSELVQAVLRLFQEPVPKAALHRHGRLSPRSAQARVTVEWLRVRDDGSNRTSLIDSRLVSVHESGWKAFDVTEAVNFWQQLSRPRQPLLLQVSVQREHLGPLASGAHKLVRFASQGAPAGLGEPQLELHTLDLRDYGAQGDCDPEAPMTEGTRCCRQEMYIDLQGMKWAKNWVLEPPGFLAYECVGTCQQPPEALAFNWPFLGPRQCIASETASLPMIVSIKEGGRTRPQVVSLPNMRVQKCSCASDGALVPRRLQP
The target of assay [4] is Calmodulin-1 (Homo sapiens) (UniProt P0DP23). Briefly: small molecules binding calmodulin-1 with EGTA – biochemical, small-molecule microarray, Cy5-labelled CALM1, profiling panel (AID 1111).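 Also: labelled calmodulin applied in Tris saline Tween buffer holding calcium plus EGTA and DTT.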 The conditions noted are these: Cy5-CALM1 binding fluorescence, higher = more signal.
The target is the same in assay [5]. Briefly: small molecules binding Ca-loaded calmodulin-1 – biochemical, small-molecule microarray, Cy5-labelled CALM1, plus calcium, artefact control for SMM control-protein annotation, profiling panel (AID 1112).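 Also: score merges spot fluorescence with signal to noise from triplicate slides.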 The note with it: Cy5-CALM1 binding fluorescence, higher = more signal.
Assay [6] in a line: probe aWnt5a binding to arrayed compounds – biochemical, biotinylated probe, 635/667 nm fluorescence, primary screen (AID 1113).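 Also: score merges 667 nm fluorescence intensity with signal-to-noise per printed feature.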 The note with it: small-molecule microarray, higher = more signal.
Assay [7] in a line: probe aShh binding to arrayed compounds – biochemical, biotinylated probe, 635/667 nm fluorescence, primary screen (AID 1114).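 Also: probe is biotin-labelled aShh protein from a stem cell growth factor screen; measures binding of labelled protein to compounds printed on the slide; score merges feature fluorescence at 667 nm with signal-to-noise.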 The conditions noted are these: small-molecule microarray, higher = more signal.
Assay [8] in a line: probe aNog binding to arrayed compounds – biochemical, biotinylated probe, 635/667 nm fluorescence, primary screen (AID 1115).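 Also: probe is biotinylated aNog protein used at 0.15 µg/mL for 1 h at 4 C; z-score combines 667 nm fluorescence of each spot with its signal to noise.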 The note with it: small-molecule microarray, higher = more signal.
For assay [9], the target named is Torsin-1A-interacting protein 1 (Homo sapiens) (UniProt Q5JTV8). Briefly: compound microarray binding of lysate hLAP1 – cell lysate, small-molecule microarray, COS7 lysate, 635/667 nm fluorescence, primary screen (AID 1116). The conditions noted are these: 635 nm fluorescence, higher = more signal.
Chain of Torsin-1A-interacting protein 1 (Homo sapiens) (Q5JTV8 whole entry, looked up): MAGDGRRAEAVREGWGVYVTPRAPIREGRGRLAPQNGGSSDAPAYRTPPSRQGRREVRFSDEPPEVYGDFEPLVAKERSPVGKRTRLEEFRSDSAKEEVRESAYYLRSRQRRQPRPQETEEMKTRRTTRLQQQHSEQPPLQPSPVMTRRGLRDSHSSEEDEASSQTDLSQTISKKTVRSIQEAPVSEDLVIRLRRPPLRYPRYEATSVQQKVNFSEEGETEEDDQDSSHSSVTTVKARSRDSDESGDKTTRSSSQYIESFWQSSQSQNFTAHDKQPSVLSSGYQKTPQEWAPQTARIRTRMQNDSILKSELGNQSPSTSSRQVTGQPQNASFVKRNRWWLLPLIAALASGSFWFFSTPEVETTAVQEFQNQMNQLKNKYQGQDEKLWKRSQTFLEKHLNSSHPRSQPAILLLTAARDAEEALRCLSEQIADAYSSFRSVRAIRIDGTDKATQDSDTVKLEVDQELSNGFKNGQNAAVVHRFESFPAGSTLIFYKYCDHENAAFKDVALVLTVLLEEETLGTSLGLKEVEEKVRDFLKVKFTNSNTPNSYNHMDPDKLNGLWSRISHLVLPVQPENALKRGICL
The target of assay [10] is Alpha-bungarotoxin (Bungarus multicinctus) (UniProt P60615). Briefly: compounds binding labelled alpha-BTX control protein – biochemical, small-molecule microarray, Alexa647 label, 635/667 nm fluorescence, artefact control for SMM control protein annotation, profiling panel (AID 1117). The note with it: alpha-BTX-A647 binding fluorescence, higher = more signal.
Chain of Alpha-bungarotoxin (Bungarus multicinctus) (P60615 whole entry, looked up): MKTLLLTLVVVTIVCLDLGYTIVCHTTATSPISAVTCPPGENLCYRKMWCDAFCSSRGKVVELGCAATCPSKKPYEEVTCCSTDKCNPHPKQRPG

Turning to `CC(C)(C)OC(=O)CC[C@]1(C(N)=O)N=C(c2ccc(OCCCO)cc2)O[C@H]1c1ccccc1CN=[N+]=[N-]`, the composite z-score in assay [1] was 0.6; in assay [3] it was -0.63; in assay [4], 2.67; in [5], 1.73; in assay [6], -0.096; in assay [7], 0.84. Further, the composite z-score is -0.143 in [8], 2.26 in [9] and 1.46 in [10]. In assay [2], the z-score was found to be 1.46.

Consider `CCOC(=O)C1=CC[C@@H](c2ccccc2)N(S(=O)(=O)c2ccc(C)cc2)[C@H]1C#N`, for which the composite z-score in assay [1] is 0.894; in assay [3], 0.116; in assay [4] it was 0.906; in assay [5], 0.658; in [6], 0.0044; in assay [7], -0.16. The composite z-score is -0.59 in [8], 1.03 in assay [9] and -0.06 in [10]. Moreover, the z-score in [2] was -1.76.

Consider `CCCCC(O)C1C=CC2C(=O)NC(=O)C2N1Nc1ccccn1` (stereo not given), for which the composite z-score was -0.382 in assay [1]; 0.132 in assay [3]; -0.0937 in assay [4]; -0.466 in assay [5]; -0.1 in [6]; 0.25 in [7]. Also, the results for the composite z-score in assay [8], in assay [9] and in assay [10] were 0.289, 0.233 and 0.275, respectively. Besides, the z-score in assay [2] was -1.11.

Turning to `CO[C@H]1O[C@H](CO)[C@@H](OC(=O)Nc2ccc3c(c2)OCO3)[C@@H]2OC(=O)[C@@H](Cc3ccccc3)C/C=C/C[C@H](Cc3ccccc3)C(=O)O[C@@H]12`, the composite z-score is 1.37 in assay [1]; 0.0694 in assay [3]; 0.929 in assay [4]; -0.728 in assay [5]; 0.0533 in [6]; 0.149 in assay [7]. Also, the composite z-score in assay [8] stood at 1.09; in assay [9], 0.0909; in assay [10] it was 0.732. In addition, in assay [2], the z-score was -2.54.

Take `C=CCC(OC(C)=O)[C@@H]1[C@@H](N(Cc2cccc3ccccc23)C(=O)c2ccc(C)cc2)c2cc(OCCCO)ccc2N1C(=O)c1ccc2ccccc2n1` (stereo not given in full): the composite z-score in assay [1] was -0.139; in [3], -0.0457; in [4] it was -0.388; in [5], -0.195; in assay [6], -0.147; in assay [7], -0.341. Also, the figures for the composite z-score in assay [8], in [9] and in [10] were -0.555, 0.482 and 1.46, respectively. Also, in [2], the z-score is -0.614.

As for `C=C(CCCC)C(=O)CC[C@H](OC(=O)c1cccnc1)c1ccc(CO)o1`, the composite z-score in assay [1] is 1.07; in assay [3], 1.16; in assay [4], 0.223; in assay [5], -0.183; in assay [6], -0.0462; in assay [7], 0.191. Further, the composite z-score in [8] was -0.116; in assay [9] it was 0.706; in assay [10], 0.542. In addition, the z-score in [2] is -1.26.

On to `O=C1C2C=CC(C(O)C(c3ccccc3)c3ccccc3)N(Nc3ccccc3)C2C(=O)N1c1ccccc1` (stereo not given), for which the composite z-score is 1.44 in [1]; 0.438 in [3]; 0.809 in assay [4]; 0.173 in assay [5]; -0.0051 in assay [6]; 0.0068 in [7]. Moreover, the composite z-score in assay [8] was determined as 0.162; in [9], 0.429; in assay [10], 1.1. This compound also displayed a z-score in [2] of -0.267.

For `Cc1ccc(S[C@]2(C(=O)NCCCN(C)C)CC(=O)N(Cc3ccccc3Cl)[C@@H]2c2ccc(CO)cc2I)cc1`, the composite z-score in assay [1] is -0.177; in [3], -1.7; in assay [4], 0.0681; in [5] it was 0.283; in assay [6], -0.1; in assay [7] it was -0.0681. Also, the composite z-score in assay [8] was determined as 0.692; in [9], 0.49; in assay [10] it was 2.46. The compound also displayed a z-score in [2] of -1.55.

The values are drawn from PubChem BioAssay.
